Target: HOXD13 (Homo sapiens, UniProt P35453 263-343, T313R)
Experiment: PBM; 200 nM protein, PBS
Conditions: dsDNA, one strand shown

Sequence of HOXD13 (P35453 263-343 T313R): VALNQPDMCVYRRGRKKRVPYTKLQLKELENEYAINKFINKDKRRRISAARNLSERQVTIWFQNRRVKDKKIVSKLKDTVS

Row | Sequence | binding signal
1 | GTTGTAAA | 10.6 upbm affinity estimate (log intensity, higher = more binding, comparable within an allelic series)
2 | GAGCCCAC | 9.49 upbm affinity estimate (log intensity, higher = more binding, comparable within an allelic series)
3 | CAGTGGGG | 9.47 upbm affinity estimate (log intensity, higher = more binding, comparable within an allelic series)
4 | ATTTTATA | 10.9 upbm affinity estimate (log intensity, higher = more binding, comparable within an allelic series)
5 | TAATATAA | 10.8 upbm affinity estimate (log intensity, higher = more binding, comparable within an allelic series)
6 | GTTATTAA | 10.7 upbm affinity estimate (log intensity, higher = more binding, comparable within an allelic series)
7 | GCTCGTAA | 10.6 upbm affinity estimate (log intensity, higher = more binding, comparable within an allelic series)
8 | TCTATAAA | 11 upbm affinity estimate (log intensity, higher = more binding, comparable within an allelic series)
9 | ATATAAAT | 10.8 upbm affinity estimate (log intensity, higher = more binding, comparable within an allelic series)
10 | ACCAGGGG | 9.62 upbm affinity estimate (log intensity, higher = more binding, comparable within an allelic series)

Target: T1, SIX6 (Homo sapiens, UniProt O95475 114-200, T165A)
T1 sequence: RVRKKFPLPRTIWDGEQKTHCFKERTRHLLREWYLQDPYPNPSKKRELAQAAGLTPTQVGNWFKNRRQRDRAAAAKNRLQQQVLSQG
Experiment: PBM; 200 nM protein, PBS
Conditions: dsDNA, one strand shown

Row | Sequence | binding signal
11 | GTGTCACA | 10.7 upbm affinity estimate (log intensity, higher = more binding, comparable within an allelic series)
12 | GTGTCAAA | 10.3 upbm affinity estimate (log intensity, higher = more binding, comparable within an allelic series)
13 | GACACCGA | 10.4 upbm affinity estimate (log intensity, higher = more binding, comparable within an allelic series)
14 | AGTGTCAA | 10.3 upbm affinity estimate (log intensity, higher = more binding, comparable within an allelic series)
15 | GGGTGTAA | 10.4 upbm affinity estimate (log intensity, higher = more binding, comparable within an allelic series)
16 | ACTGACAC | 10.4 upbm affinity estimate (log intensity, higher = more binding, comparable within an allelic series)
17 | ATTGACAC | 10.5 upbm affinity estimate (log intensity, higher = more binding, comparable within an allelic series)
18 | AAGGTGTC | 10.5 upbm affinity estimate (log intensity, higher = more binding, comparable within an allelic series)
19 | AGGGTGTC | 10.5 upbm affinity estimate (log intensity, higher = more binding, comparable within an allelic series)
20 | GTGTCATA | 10.8 upbm affinity estimate (log intensity, higher = more binding, comparable within an allelic series)
21 | CGACACCG | 10.2 upbm affinity estimate (log intensity, higher = more binding, comparable within an allelic series)
22 | GACACCAA | 10.5 upbm affinity estimate (log intensity, higher = more binding, comparable within an allelic series)
23 | CTTGACAC | 10.3 upbm affinity estimate (log intensity, higher = more binding, comparable within an allelic series)
24 | CGGGTGTC | 10.4 upbm affinity estimate (log intensity, higher = more binding, comparable within an allelic series)
25 | GGTGTCGA | 10.5 upbm affinity estimate (log intensity, higher = more binding, comparable within an allelic series)
26 | GAGTGTCA | 10.3 upbm affinity estimate (log intensity, higher = more binding, comparable within an allelic series)
27 | AGTGTCAC | 10.4 upbm affinity estimate (log intensity, higher = more binding, comparable within an allelic series)
28 | GGTGTAAA | 10.4 upbm affinity estimate (log intensity, higher = more binding, comparable within an allelic series)
29 | TAGTGTCA | 10.4 upbm affinity estimate (log intensity, higher = more binding, comparable within an allelic series)
30 | GGTGTAGA | 10.3 upbm affinity estimate (log intensity, higher = more binding, comparable within an allelic series)
31 | AAGGTGTA | 10.1 upbm affinity estimate (log intensity, higher = more binding, comparable within an allelic series)

Source: article PMC11006913
